# Screens as filed in PubChem.
# Most compounds without a hit are left out; they make up all but 8.7% or so of the library.
# AMA1-RON2 inh: qHTS for Inhibitors of AMA1-RON; Towards Development of Antimalarial Drug Lead: Primary Screen | Plasmodium falciparum AMA1 (3D7) - RON2 peptide interaction | AlphaScreen AMA1-biotinylated RON2 peptide binding | Potency, µM (series often up to 58.2 µM), inactives show at the top dose activity change, negative = inhibition, hits mostly inhibitors | 0.2% of 360,000 active | AID 720542, 2013;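 also: 0% = vehicle wells and -100% = peptide control; nearly all actives have a fitted effect of over 45% in size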
#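 AMA1 (3D7) with his tag at 25 nM final met compounds first, then biotinylated RON2 peptide at 25 nM; detection used donor plus acceptor beads, 10 µg/mL apiece, read by AlphaScreen after 30 min at room temperature.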
# Pf growth 48h: Primary qHTS for delayed death inhibitors of the malarial parasite plastid, 48 hour incubation; 5.9% of 310,000 active; Potency, µM (titrated, usually from 28.7 µM), for inactives: top-dose activity change, negative = inhibition, hits mostly inhibitors; AID 504832, 2011; P. falciparum luciferase growth in erythrocytes, 48 h
#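 Luciferase-expressing parasites in RBCs, 2% Hct / 0.1% parasitemia final; RPMI 1640 + 0.5% Albumax; 37 C, 5% CO2, one generation; luminescence read-out, lower signal = inhibition.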
# VACV Venus inh: qHTS for Stage-Specific Inhibitors of Vaccinia Orthopoxvirus: Venus Reporter Primary qHTS. 0.46% of 330,000 active. Vaccinia virus Venus reporter expression, fluorescence. AID 720580, 2013. Potency, µM (highest dose often 36.5 µM), for the others: at the top dose activity change, negative = inhibition, usual class: inhibitors; calls by dose curve; tested in A549 cells; also: nearly all actives have a fitted effect of over 30% in size
# VACV mCherry inh: qHTS for Stage-Specific Inhibitors of Vaccinia Orthopoxvirus: mCherry Reporter Primary qHTS; Vaccinia virus mCherry reporter infection, fluorescence; Potency, µM (titrated, usually from 36.5 µM), without a hit: at the highest dose activity change, negative = inhibition, hits mostly inhibitors; 0.63% of 310,000 active; AID 720579, 2013; calls by dose curve; tested in A549 cells; also: nearly all actives have a fitted effect of over 35% in size
# Pf growth 96h: Primary qHTS for delayed death inhibitors of the malarial parasite plastid, 96 hour incubation | P. falciparum luciferase reporter growth, 96 h | Potency, µM (doses to about 28.7 µM), for the others: top-dose activity change, negative = inhibition, hits mostly inhibitors | AID 504834, 2011 | 6.9% of 320,000 active
#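 Two-generation exposure (96 h) targets delayed-death phenotype. Reporter parasites carrying integrated firefly luciferase, in red cells at 2% hematocrit and 0.05% parasitemia final, kept at 37 C, 5% CO2; luminescence loss indicates inhibition.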
# Numbers without * were called inactive; i = inactive; ? = inconclusive; nt = no result given; [ ] = another dose, or the depositor's remark. Unless noted, calls follow the shape of the dose curve; as a rule, active = well fitted curve in the direction sought with a large enough effect; inconclusive = small, poorly fitted or top-dose-only effect, or another doubt; inactive = no such curve, though single readings can be large; an effect the other way counts as inactive or inconclusive. Unless noted, % is scaled to controls: 0 for no effect and ±100 for the full control effect; potency is read from the fitted curve at half-maximal effect.
SMILES,AMA1-RON2 inh,Pf growth 48h,VACV Venus inh,VACV mCherry inh,Pf growth 96h
Nc1nc(CN2CCC(Cc3ccccc3)CC2)nc(Nc2ccccc2)n1,-5.8%,nt,nt,nt,7.38µM*
CCc1ccc(NC(=O)Cn2c(=O)n(CCC(C)C)c(=O)c3cccnc32)cc1,nt,nt,-11.4%,-5.1%,nt
Cc1cc(Nc2sc(C(=O)c3ccc(F)cc3)c(N)c2C(=O)Nc2ccc(F)cc2)ccc1Cl,nt,nt,?,5.01µM*,nt
CCC(C)N1CCC2(CC1)N=c1c(c3c4c5c(C)c(O)c3c(O)c1=NC(=O)C(C)=CC=C[C@H](C)[C@H](O)[C@@H](C)[C@@H](O)[C@@H](C)[C@H](OC(C)=O)[C@H](C)[C@@H](OC)C=CO[C@@](C)(O5)C4=O)N2 (some centres not stated),-25.8%,9.28µM*,?,?,?
Fc1cccc(NC(=S)NNc2ccccc2)c1,24.3%,?,nt,nt,67.6%
O=C1CC(N(CCc2ccccc2)C(=S)Nc2ccccc2)C(=O)N1c1ccc(Br)cc1 (configuration not stated),-18.6%,?,?,?,?
CCOc1ccc(NC(=O)CN(C)C(=O)c2ccccc2Cc2ccccc2)cc1OCC,-12.2%,11.7µM*,nt,nt,?
CN(Cc1ccccc1)C1=CC(=[N+]2CCCC2)CC(C)(C)C1,3.1%,0.928µM*,-4.5%,-25.1%,0.586µM*
O=c1[nH]c2cc3c(cc2cc1C(c1nnnn1C1CCCCC1)N1CCSCC1)OCCO3 (configuration not stated),3.6%,13.1µM*,nt,nt,5.1%
Cc1ccc(C2=NN(C(=O)c3ccccc3F)C(c3ccccc3F)C2)cc1 (configuration not stated),-7.9%,4.15µM*,?,?,-42.5%
CCc1nc2nc(C)cc(Nc3cc(C)ccc3C)n2n1,nt,nt,-10.2%,i,nt
COc1ccc(-n2nccc2-c2nn(-c3cccc(OC)c3)c(=O)n(C)c2=O)cc1,-4.5%,nt,-8.8%,-21.9%,-6.3%
O=C(N/N=C/c1cccc2ccccc12)c1ccncc1,17.0%,38.6%,nt,nt,?
COc1ccccc1NC(=O)C(=O)NCC(c1cccnc1)N1CCc2ccccc2C1 (configuration not stated),nt,nt,-16.6%,-17.3%,nt
COc1cc(NC(=O)COC(=O)C=C(C)C)c(C)cc1[N+](=O)[O-],-7.1%,10.3%,-6.9%,-2.4%,20.8%
Cc1ccc2c(c1)N(C)/C(=C/c1cccc[n+]1C)S2,8.0%,5.3%[0.00184 µM],?,i,0.465µM*
Cc1ccccc1-n1nnnc1SCC(C)C,6.6%,11.9%,-6.6%,-14.2%,-4.5%
CCOC(=O)c1c(C)sc(Sc2ccc(Cl)cc2[N+](=O)[O-])c1OC,?,3.7µM*,-34.2%,nt,nt
CCc1ccc(-n2nc3cc(C)c(N)cc3n2)cc1,0.2%,183.8%,nt,nt,13.1µM*
CC(=O)c1ccc(NC(=O)Cn2c(=O)oc3cc(S(=O)(=O)N4CCCCC4)ccc32)cc1,nt,nt,-20.1%,-21.2%,nt
COC(=O)NC(=S)Nc1ccc(Oc2ccc(Cl)cc2Cl)c(Cl)c1,81.9%,?,?,-17.1%,13.1µM*
O=C(OCCN1C(=O)c2cccc3c(N4CCOCC4)ccc(c23)C1=O)c1ccc(Cl)cc1,8.3%,?,-16.0%,-8.7%,11.7µM*
CCOC(=O)Nc1ccc(NCc2ccc(F)cc2)nc1N,47.5%,13.1µM*,1.9%,18.8%,6.75µM*
CCCc1cc(=O)[nH]c(SCCc2ccccc2)n1,-5.0%,17.0%,nt,nt,9.28µM*
CC[C@@]1(O)C(=O)OCc2c1cc1n(c2=O)Cc2cc3c(NC(=O)CN)cccc3nc2-1,80.8%,?,?,?,7.38µM*
SMILES,AMA1-RON2 inh,Pf growth 48h,VACV Venus inh,VACV mCherry inh,Pf growth 96h
CCCCCCn1c(N(CC)CC)nc2c1c(=O)[nH]c(=O)n2C,-0.1%,-29.9%,?,-42.5%,1.85µM*
COc1cccc(C2CC(c3c(Cl)cccc3Cl)n3nc(N)nc3N2)c1 (configuration not stated),-5.7%,?,nt,nt,13.1µM*
O=C(CSCc1ccc([N+](=O)[O-])cc1)Nc1ccc(S(=O)(=O)N2CCCCCC2)cc1,-6.6%,?,-15.2%,-14.7%,10.4µM*
Cc1ccc(NC(=O)c2c(C)oc3c2C2=NCCN2C=N3)cc1F,nt,nt,-2.3%,-10.4%,nt
O=C(Nc1ccccc1)Nc1ccccc1C(=O)NCC1CC1,-10.8%,?,nt,nt,11.6%
COc1ccccc1N1CCN(C(=O)COc2ccc(Cl)cc2Br)CC1,-10.6%,-27.2%,?,nt,8.28µM*
CCCn1nc2cc(C(=O)NC3CCc4ccccc43)ccc2c1OCC (configuration not stated),-5.4%,11.7µM*,-12.0%,-7.1%,?
CN(C(=O)CSc1nnc(-c2ccc([N+](=O)[O-])cc2)o1)c1ccccc1,nt,nt,-13.4%,-17.0%,nt
COc1cc(/C=N/NC(=O)CSc2cc(C)c(Br)cc2C)ccc1O,55.9%,1.7%,nt,nt,nt
CCN(CC)S(=O)(=O)c1ccc(Cl)c(NC(=S)NC(=O)C2CCCC2)c1,59.8%,13.1µM*,nt,nt,?
CN(C)c1nc(NCc2ccccc2)nc(SCC(=O)Nc2ccc(Cl)c(Cl)c2)n1,-4.1%,10.4µM*,nt,nt,11.7µM*
CN(C)C(=O)CN1CCN(C(=O)CCl)CC1,3.6%,-18.6%,nt,nt,?
O=C(Nc1cccc(Cl)c1)N(CCCN1CCOCC1)Cc1ccccc1F,-5.4%,-26.1%,nt,nt,2.08µM*
CCN1CCc2nc3sc(C(=O)c4ccccc4)c(N)c3cc2C1,nt,nt,15.0%,-29.2%,nt
C1=Nc2c(Nc3ccccc3)ncnc2Oc2ccccc21,1.7%,29.2%,nt,nt,13.1µM*
CC(=O)c1c(C)[nH]c(C(=O)CSc2nnc(-c3ccco3)n2Cc2ccccc2)c1C,-3.8%,?,nt,nt,0.0586µM*
Cn1cnnc1SCC(=O)N1c2ccccc2-c2c(ssc2=S)C1(C)C,nt,6.7%,nt,nt,nt
CC(C)(C)n1nc2c(c1NC(=O)Cc1cccs1)CSC2,nt,nt,nt,nt,20.5%
COc1ccc(-n2c(=O)n(Cc3ccccc3)c(=O)c3[nH]cnc32)cc1,-1.0%,10.0%,nt,nt,?
